According to PubChem BioAssay (Tox21):
Records with an inconclusive call do not appear. The source made the active and inactive calls. Unless noted, calls follow the shape of the dose curve; as a rule, active = well fitted curve in the direction sought with a large enough effect in the repeat runs; inconclusive = weak or mixed curves; inactive = no such curve, though single readings can be large; an effect the other way counts as inactive or inconclusive.

Legend:
[1] = biological target: Acetylcholinesterase (Homo sapiens) (UniProt P22303); experiment: Acetylcholinesterase (AChE) small molecule antagonists: enzyme-based qHTS assay (AID 1347397; calls by dose curve; also: nearly all actives have a fitted effect of over 55% in size); conditions: Potency: AChE enzyme activity inhibition
How it was run: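 Colorimetric DTNB readout of acetylthiocholine hydrolysis, 10 min at room temperature, after 30 min room-temperature exposure of 50 mU/mL recombinant human enzyme to compound; DMSO vehicle control.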

[2] = biological target: Acetylcholinesterase (Homo sapiens) (UniProt P22303); experiment: Acetylcholinesterase (AChE) small molecule antagonists: fluorescence cell-based qHTS assay (AID 1347398; calls by dose curve; also: nearly all actives have a fitted effect of over 50% in size); conditions: Potency: AChE activity
How it was run: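 Cellular AChE activity read as thiocholine from acetylthiocholine hydrolysis, detected by Thiolite Green fluorescence at 490/520 nm after 40 min at room temperature. Compounds were pre-incubated 30 min at 37 C on adherent SH-SY5Y cells.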

[3] = biological target: Acetylcholinesterase (Homo sapiens) (UniProt P22303); experiment: Acetylcholinesterase (AChE) small molecule antagonists: enzyme-based qHTS assay with human liver microsomes (AID 1347399; calls by dose curve; also: nearly all actives have a fitted effect of over 60% in size); conditions: Potency: qHTS inhibition
How it was run: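 Recombinant human AChE (50 mU/mL in the enzyme mix) and human liver microsomes (0.25 mg/mL final) were preincubated with compound and NADPH (0.25 mg/mL final) for 30 min at 37 C. Acetylthiocholine/DTNB was then added; thiocholine was read colorimetrically after 10 min at room temperature.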

[4] = biological target: Cytochrome P450 2D6 (Homo sapiens) (UniProt P10635); experiment: Cytochrome P450 Family 2 Subfamily D Member 6 (CYP2D6) small molecule antagonists: luciferase reporter qHTS assay (AID 1671196); also: nearly all actives have a fitted effect of over 50% in size
How it was run: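 Room-temperature luminescent CYP2D6 activity assay: compound preincubated 10 min with enzyme–substrate mix, NADPH-initiated reaction 1 h, detection reagent 20 min before reading.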

[5] = biological target: Cytochrome P450 2C19 (Homo sapiens) (UniProt P33261); experiment: Cytochrome P450 Family 2 Subfamily C Member 19 (CYP2C19) small molecule antagonists: luciferase reporter qHTS assay (AID 1671197); also: nearly all actives have a fitted effect of over 65% in size
How it was run: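 First, compounds are pinned into enzyme-substrate mix and held 10 min at room temperature. Second, NADPH regeneration solution is added and plates incubate 1 h at 37C. Third, detection reagent is added and luminescence read after 20 min.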

[6] = biological target: Cytochrome P450 2C9 (Homo sapiens) (UniProt P11712); experiment: Cytochrome P450 Family 2 Subfamily C Member 9 (CYP2C9) small molecule antagonists: luciferase reporter qHTS assay (AID 1671198); also: nearly all actives have a fitted effect of over 50% in size
How it was run: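 Enzyme-substrate mix preincubated with compound 10 min at room temperature; reaction started with NADPH regeneration solution, 1 h 37C. Luminescent luciferin product read after 20 min detection reagent.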

[7] = biological target: Voltage-gated inwardly rectifying potassium channel KCNH2 (Homo sapiens) (UniProt Q12809); experiment: Human Ether-a-go-go-Related Gene (hERG) channel small molecule antagonists: fluorescence cell-based qHTS assay (AID 1671200); also: nearly all actives have a fitted effect of over 50% in size
How it was run: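 Read-out: thallium influx as a surrogate for potassium, tracked as fluorescence (480 nm ex/540 nm em) every second for 2 min after Stimulus Buffer addition in dye-loaded hERG-U2OS cells.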

[8] = biological target: Cytochrome P450 3A4 (Homo sapiens) (UniProt P08684); experiment: Cytochrome P450 Family 3 Subfamily A Member 4 (CYP3A4) small molecule antagonists: luciferase reporter qHTS assay (AID 1671201); also: nearly all actives have a fitted effect of over 50% in size
How it was run: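 Luminescent readout (RLU) proportional to CYP3A4 activity, from luciferin generated off a proluciferin substrate. Enzyme–substrate mix plus compound 10 min at room temp, NADPH regeneration 1 h, detection reagent 20 min.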

[9] = biological target: Cytochrome P450 1A2 (Homo sapiens) (UniProt P05177); experiment: Cytochrome P450 Family 1 Subfamily A Member 2 (CYP1A2) small molecule antagonists: luciferase reporter qHTS assay (AID 1671199); also: nearly all actives have a fitted effect of over 50% in size
How it was run: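 Room-temperature CYP1A2 reaction with proluciferin substrate: compounds added from DMSO, 10 min preincubation, NADPH regeneration for 1 h. Luciferin detection reagent then added; luminescence recorded as RLU.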

Measured: Potency
Potency is read from the fitted curve at half-maximal effect.

Sequence of Voltage-gated inwardly rectifying potassium channel KCNH2 (Homo sapiens) (Q12809 whole entry, looked up): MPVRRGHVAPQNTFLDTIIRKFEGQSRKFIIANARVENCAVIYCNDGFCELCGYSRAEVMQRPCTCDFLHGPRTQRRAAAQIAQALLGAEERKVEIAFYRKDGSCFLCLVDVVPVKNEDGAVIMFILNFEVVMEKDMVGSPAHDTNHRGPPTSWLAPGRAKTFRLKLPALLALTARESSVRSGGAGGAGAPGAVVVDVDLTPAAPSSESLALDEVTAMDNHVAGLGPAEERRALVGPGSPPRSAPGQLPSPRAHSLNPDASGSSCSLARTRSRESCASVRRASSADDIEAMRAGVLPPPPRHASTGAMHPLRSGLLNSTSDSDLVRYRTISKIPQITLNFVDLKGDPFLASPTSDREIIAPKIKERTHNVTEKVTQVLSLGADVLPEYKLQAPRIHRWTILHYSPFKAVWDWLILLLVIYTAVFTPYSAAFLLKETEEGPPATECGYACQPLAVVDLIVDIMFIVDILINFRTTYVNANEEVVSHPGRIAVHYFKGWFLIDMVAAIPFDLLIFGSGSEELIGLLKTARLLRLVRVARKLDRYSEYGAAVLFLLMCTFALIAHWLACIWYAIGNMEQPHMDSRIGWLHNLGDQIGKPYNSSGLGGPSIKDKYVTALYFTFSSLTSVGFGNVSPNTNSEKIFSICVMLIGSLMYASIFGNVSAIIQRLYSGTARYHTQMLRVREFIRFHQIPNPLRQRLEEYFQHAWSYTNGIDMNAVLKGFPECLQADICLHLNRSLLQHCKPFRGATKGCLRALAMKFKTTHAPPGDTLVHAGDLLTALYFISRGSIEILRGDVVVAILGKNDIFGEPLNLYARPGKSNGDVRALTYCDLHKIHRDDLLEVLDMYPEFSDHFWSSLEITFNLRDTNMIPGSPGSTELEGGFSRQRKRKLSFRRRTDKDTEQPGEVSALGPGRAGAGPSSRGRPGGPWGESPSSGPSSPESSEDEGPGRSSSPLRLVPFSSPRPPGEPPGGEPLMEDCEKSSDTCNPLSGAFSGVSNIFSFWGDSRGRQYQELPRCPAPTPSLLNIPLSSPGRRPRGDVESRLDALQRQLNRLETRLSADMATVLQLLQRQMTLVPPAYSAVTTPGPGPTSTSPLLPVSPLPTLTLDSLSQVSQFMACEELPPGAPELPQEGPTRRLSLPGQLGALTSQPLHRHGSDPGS
Sequence of Cytochrome P450 1A2 (Homo sapiens) (P05177 whole entry, looked up): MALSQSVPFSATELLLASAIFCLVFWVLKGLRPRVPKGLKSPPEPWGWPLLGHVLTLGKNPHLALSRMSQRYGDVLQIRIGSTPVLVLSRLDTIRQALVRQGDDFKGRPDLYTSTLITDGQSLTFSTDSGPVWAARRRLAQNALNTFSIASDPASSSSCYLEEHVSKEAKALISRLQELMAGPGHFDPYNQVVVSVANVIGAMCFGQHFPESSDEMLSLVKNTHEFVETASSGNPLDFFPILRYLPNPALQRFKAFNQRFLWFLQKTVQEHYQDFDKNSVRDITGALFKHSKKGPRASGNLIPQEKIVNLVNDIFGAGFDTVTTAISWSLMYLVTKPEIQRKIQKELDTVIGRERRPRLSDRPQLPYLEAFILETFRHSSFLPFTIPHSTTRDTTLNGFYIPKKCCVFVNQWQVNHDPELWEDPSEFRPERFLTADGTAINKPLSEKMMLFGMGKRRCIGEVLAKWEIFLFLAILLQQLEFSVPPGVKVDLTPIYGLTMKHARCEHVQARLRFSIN
Sequence of Cytochrome P450 3A4 (Homo sapiens) (P08684 whole entry, looked up): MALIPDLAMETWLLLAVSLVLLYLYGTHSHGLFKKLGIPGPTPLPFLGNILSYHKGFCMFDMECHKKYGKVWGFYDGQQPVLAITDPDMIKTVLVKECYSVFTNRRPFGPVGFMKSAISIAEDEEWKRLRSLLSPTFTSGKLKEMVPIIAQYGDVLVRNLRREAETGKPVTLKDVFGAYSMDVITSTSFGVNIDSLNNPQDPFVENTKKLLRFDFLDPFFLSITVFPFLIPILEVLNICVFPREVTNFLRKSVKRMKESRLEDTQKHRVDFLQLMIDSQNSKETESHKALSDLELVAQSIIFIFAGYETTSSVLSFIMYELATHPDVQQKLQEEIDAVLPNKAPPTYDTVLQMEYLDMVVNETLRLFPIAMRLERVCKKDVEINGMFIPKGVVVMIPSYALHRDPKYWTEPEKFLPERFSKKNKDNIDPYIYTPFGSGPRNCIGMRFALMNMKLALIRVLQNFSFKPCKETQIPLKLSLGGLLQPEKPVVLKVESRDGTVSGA
Sequence of Acetylcholinesterase (Homo sapiens) (P22303 whole entry, looked up): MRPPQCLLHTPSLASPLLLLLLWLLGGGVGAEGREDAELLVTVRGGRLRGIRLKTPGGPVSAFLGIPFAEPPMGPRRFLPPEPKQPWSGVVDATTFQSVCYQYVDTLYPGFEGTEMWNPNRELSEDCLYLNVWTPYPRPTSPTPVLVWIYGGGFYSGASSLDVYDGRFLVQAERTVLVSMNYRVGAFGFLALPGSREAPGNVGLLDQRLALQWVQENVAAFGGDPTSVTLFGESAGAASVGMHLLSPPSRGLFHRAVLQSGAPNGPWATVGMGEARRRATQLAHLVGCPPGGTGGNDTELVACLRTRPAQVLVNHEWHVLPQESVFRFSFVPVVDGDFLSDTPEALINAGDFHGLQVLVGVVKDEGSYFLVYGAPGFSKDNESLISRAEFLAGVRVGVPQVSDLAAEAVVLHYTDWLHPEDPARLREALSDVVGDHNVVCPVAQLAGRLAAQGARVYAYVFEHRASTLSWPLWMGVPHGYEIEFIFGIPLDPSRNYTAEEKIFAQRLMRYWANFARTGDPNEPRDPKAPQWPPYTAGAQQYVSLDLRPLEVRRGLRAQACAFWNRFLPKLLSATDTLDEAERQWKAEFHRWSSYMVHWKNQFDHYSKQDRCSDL
Sequence of Cytochrome P450 2C19 (Homo sapiens) (P33261 whole entry, looked up): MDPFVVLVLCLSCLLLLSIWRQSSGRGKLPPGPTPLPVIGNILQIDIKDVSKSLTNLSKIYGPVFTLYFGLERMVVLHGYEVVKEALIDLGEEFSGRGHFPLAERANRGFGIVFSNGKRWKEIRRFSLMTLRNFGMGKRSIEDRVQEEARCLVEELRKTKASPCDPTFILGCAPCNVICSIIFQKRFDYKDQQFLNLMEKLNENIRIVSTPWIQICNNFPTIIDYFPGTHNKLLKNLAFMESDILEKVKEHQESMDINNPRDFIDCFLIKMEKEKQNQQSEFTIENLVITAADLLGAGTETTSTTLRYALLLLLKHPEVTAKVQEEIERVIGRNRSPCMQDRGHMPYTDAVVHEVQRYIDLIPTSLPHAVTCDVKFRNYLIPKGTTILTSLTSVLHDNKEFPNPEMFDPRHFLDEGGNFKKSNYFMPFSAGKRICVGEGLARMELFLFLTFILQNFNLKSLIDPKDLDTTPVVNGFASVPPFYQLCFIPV
Sequence of Cytochrome P450 2C9 (Homo sapiens) (P11712 whole entry, looked up): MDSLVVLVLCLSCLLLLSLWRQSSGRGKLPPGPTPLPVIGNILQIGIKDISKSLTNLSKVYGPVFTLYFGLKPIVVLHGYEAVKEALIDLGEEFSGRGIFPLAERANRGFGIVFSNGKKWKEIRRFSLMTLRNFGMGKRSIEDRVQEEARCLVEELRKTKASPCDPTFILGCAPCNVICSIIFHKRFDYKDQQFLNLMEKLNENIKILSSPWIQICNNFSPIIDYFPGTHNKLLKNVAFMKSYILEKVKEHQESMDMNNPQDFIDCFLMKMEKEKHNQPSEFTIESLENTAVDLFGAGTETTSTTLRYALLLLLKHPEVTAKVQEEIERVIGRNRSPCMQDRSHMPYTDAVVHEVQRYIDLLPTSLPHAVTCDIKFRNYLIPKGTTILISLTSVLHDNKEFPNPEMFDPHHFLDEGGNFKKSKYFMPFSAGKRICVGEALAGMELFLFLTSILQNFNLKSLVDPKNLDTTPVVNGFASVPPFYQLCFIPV
Sequence of Cytochrome P450 2D6 (Homo sapiens) (P10635 whole entry, looked up): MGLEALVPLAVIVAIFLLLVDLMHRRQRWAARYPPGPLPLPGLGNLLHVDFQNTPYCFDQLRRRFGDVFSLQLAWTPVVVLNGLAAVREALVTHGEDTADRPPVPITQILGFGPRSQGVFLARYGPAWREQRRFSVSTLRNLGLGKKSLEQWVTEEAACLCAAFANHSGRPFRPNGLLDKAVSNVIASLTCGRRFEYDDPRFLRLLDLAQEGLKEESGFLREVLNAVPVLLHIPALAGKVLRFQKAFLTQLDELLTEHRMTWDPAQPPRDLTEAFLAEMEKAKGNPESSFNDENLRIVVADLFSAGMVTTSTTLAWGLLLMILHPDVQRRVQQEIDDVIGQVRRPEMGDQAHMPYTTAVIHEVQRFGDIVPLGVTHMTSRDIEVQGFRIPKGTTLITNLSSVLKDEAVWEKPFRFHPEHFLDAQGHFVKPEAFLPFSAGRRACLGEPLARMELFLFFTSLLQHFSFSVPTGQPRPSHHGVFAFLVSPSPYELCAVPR

Cc1cccc(C#N)c1
not listed: [9]
inactive: all other assays above

CS(=O)(=O)c1cc(C(F)(F)F)ccc1C(=O)c1cnoc1C1CC1
active: [5] 56.4 µM | [6] 1.59 µM
not listed: [9]
inactive: all other assays above

[Cl][Sn]([Cl])([Cl])[Cl]
active: [5] 81.5 µM | [9] 32.4 µM
not listed: [6]
inactive: all other assays above

CC(C=O)Cc1ccc2c(c1)OCO2 (stereo not given)
active: [4] 63.3 µM | [5] 20 µM | [6] 15.9 µM | [8] 11.2 µM
inactive: [1] | [2] | [3] | [7]

CCN(CC)CCOC(=O)C(C)(c1ccccc1)c1ccccc1
active: [4] 1.55 µM | [5] 3.89 µM | [7] 10.7 µM
inactive: [1] | [2] | [3] | [9]

O=[N+]([O-])c1cccc(O)c1
not listed: [9]
inactive: all other assays above

O=C(O)C(Br)CBr (stereo not given)
active: [4] 36.2 µM | [9] 64.4 µM
not listed: [6]
inactive: all other assays above

ClC(Cl)C(Cl)Cl
not listed: [9]
inactive: all other assays above

Clc1cccc(N2CCNCC2)c1
active: [4] 5.49 µM
not listed: [9]
inactive: all other assays above

CNC(=O)Oc1c(C(C)(C)C)cc(C)cc1C(C)(C)C
active: [5] 2.83 µM | [8] 2.83 µM
not listed: [6]
inactive: all other assays above

O=C1OC(c2ccc(O)c(S(=O)(=O)O)c2)(c2ccc(O)c(S(=O)(=O)O)c2)c2c(Br)c(Br)c(Br)c(Br)c21
not listed: [6]
inactive: all other assays above

N#Cc1ccncc1
not listed: [9]
inactive: all other assays above

N#CC(O)c1ccccc1 (stereo not given)
active: [4] 35.5 µM
not listed: [9]
inactive: all other assays above

CC(C1CC1)C(O)(Cn1cncn1)c1ccc(Cl)cc1 (stereo not given)
active: [4] 35.4 µM | [5] 0.354 µM | [6] 0.126 µM | [8] 0.888 µM
inactive: [1] | [2] | [3] | [7]

CCC1(c2ccccc2)C(=O)NC(=O)NC1=O
active: [4] 11.5 µM
not listed: [9]
inactive: all other assays above

COCC(=O)N(c1c(C)cccc1C)N1CCOC1=O
active: [5] 79.6 µM
not listed: [6]
inactive: all other assays above

ClCC(Cl)(Cl)Cl
not listed: [6]
inactive: all other assays above

[As]#[In]
not listed: [6]
inactive: all other assays above

CC(C)(C)OC(=O)c1ncn2c1[C@@H]1CCCN1C(=O)c1c(Br)cccc1-2
not listed: [6] | [8]
inactive: all other assays above

Fc1ccc(C2(Cn3cncn3)OC2c2ccccc2Cl)cc1 (stereo not given)
active: [4] 39.9 µM | [5] 0.252 µM | [9] 5.03 µM | [8] 0.894 µM
inactive: [1] | [2] | [3] | [7]

ClC(Cl)(Cl)C(Cl)(Cl)Cl
not listed: [6]
inactive: all other assays above

C[N+](=O)[O-]
not listed: [9]
inactive: all other assays above

OC(Cn1cncn1)(c1ccc(F)cc1)c1ccccc1F (stereo not given)
active: [4] 35.6 µM | [5] 2 µM | [9] 31.7 µM | [8] 0.224 µM
not listed: [6]
inactive: all other assays above

CC(C)COP(=O)(OCC(C)C)OCC(C)C
not listed: [9]
inactive: all other assays above

CC1(C)COP(Oc2ccccc2)OC1
not listed: [4] | [9]
inactive: all other assays above

CNC(=O)Oc1ccc(N(C)C)c(C)c1
active: [1] 6.33 µM | [2] 2.24 µM | [3] 39.9 µM | [9] 11.2 µM
not listed: [4]
inactive: all other assays above
